Test results taken from PubChem BioAssay (NCATS).
Results filed as inconclusive are left out. Activity calls are given as the source filed them. Unless noted, calls come from the whole dose curve; as a rule, active = well fitted curve in either direction with a large enough effect (not every such curve was filed as active); inconclusive = small, poorly fitted or top-dose-only effect, or another doubt; inactive = flat fitted curve, though single readings scatter.

How the values were obtained:
[1] = AP1 Signaling Pathway (AID 357); conditions: ME-180 AP-1-bla reporter, EGF-induced, beta-lactamase ratio, 5 h; at 7.69 µM (top of the series) unless noted;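 note: ME-180 reporter cells stimulated with EGF at its EC50 level; % is set by controls: 0 for no effect and ±100 for the full control effect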
Summary of the method: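 Titration-series screen for positive or negative modulators of EC50 EGF-induced signaling in ME-180 cells carrying an AP-1-driven beta-lactamase reporter. After 5 hours at 37 degrees Celsius, CCF4 460nm/530nm emission ratio gave %Activity; AC50 values derived.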

[2] = NFAT Signaling Pathway (AID 444); conditions: Jurkat NFAT-bla M1, carbachol, beta-lactamase ratio, 5 h; at 7.69 µM (top of the series) unless noted;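 note: carbachol stimulus at about its EC50 of 1 µM final; % is set by controls: 0 for no effect and ±100 for the full control effect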
Summary of the method: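 Jurkat cells carrying an NFAT-driven β-lactamase reporter and co-transfected muscarinic M1 receptor were treated with compound plus carbachol (1 uM final, an EC50 level) for 5 h at 37 °C. CCF4 loading followed for 1 h at RT; 460/530 nm ratio gave %activity.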

[3] = Stat Signaling Pathway (AID 446); conditions: ME-180 SIE beta-lactamase reporter, IL-6 stimulated, 5 h; at 7.69 µM (top of the series) unless noted;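 note: ME-180 cervical cancer cells given 40 pM IL-6 alongside compound; SIE-controlled beta-lactamase reporter measured as 460/530 nm FRET emission ratio; % is set by controls: 0 for no effect and ±100 for the full control effect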
Summary of the method: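 Reporter line: ME-180 cervical carcinoma, SIE-beta-lactamase. Treatment: compound with 40 pM IL-6, 5 hrs, 37 C, in low-serum OPTI-MEM with 10 mM HEPES pH 7.3. Detection: 460/530 nm fluorescence.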

[4] = biological target: Glucocorticoid receptor (Homo sapiens) (UniProt P04150); experiment: GR-EFC Redistribution (AID 451; calls by dose curve; note: potency is the fitted concentration of half-maximal effect); conditions: CHO-K1 GR-EFC translocation, beta-gal luminescence, 2 h
Summary of the method: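 CHO-K1 cells stably expressing nuclear-localized β-gal enzyme acceptor and GR fused C-terminally to the enzyme donor fragment; ligand-driven nuclear translocation restores β-gal by complementation. Compounds titrated up to 46 uM final, 2 h at 37 °C; luminescence read.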

[5] = biological target: Mitogen-activated protein kinase 10 (Mus musculus) (UniProt Q61831); experiment: JNK3 AlphaScreen Assay (AID 530);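 note: kinase came from lysate of stimulated human HepG2 cells; signal reports phosphorylation of biotinylated GST-cJun 1-79 at Ser73 with 10 µM ATP; % is set by controls: 0 for no effect and ±100 for the full control effect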
Summary of the method: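 JNK3 came from HepG2 lysates pre-activated with IL-1beta and TNF-alpha and phosphorylated biotinylated GST-cJun (1-79) at 10 uM ATP, pH 7.6, room temperature. Compounds were titrated. AlphaScreen signal used anti-phospho-cJun (Ser73) antibody.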

[6] = biological target: 3',5'-cyclic-AMP phosphodiesterase 4B (Homo sapiens) (UniProt Q07343); experiment: qHTS Assay for Inhibitors of PDE-IV (AID 607; active = well fitted activation curve with a large enough effect in the main read-out, with a control signal flat, not every such curve was filed as active; note: % of control where 0% means no effect)
Summary of the method: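 Cell-based read-out of cAMP via a modified cyclic nucleotide-gated channel and membrane potential dye (535/590 nm) in HEK293 cells expressing PDE4 endogenously. Compounds tested up to 22.9 uM final; 100 uM RO 20-1724 reference.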

[7] = qHTS Assay for Lipid Storage Modulators (AID 1519; calls by dose curve); conditions: Drosophila S3 cells, BODIPY lipid droplet/cell ratio, laser cytometry, cells loaded with oleic acid; for activity change, negative = inhibition: at 57.5 µM (top of the series)
Summary of the method: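 Cells seeded at 5,000 per well were treated with compounds over a concentration series and loaded with oleic acid (400 uM, as added). Lipid droplet fluorescence (488 nm excitation, 500-530 nm channel) was read by laser-scanning cytometry and normalized to 20 uM Triacsin C.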

[8] = biological target: Glucocorticoid receptor (Homo sapiens) (UniProt P04150); experiment: GR-GFP Redistribution (AID 450;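 active = compounds whose dose series gives a full or clear partial fitted curve of increased nuclear translocation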; note: potency is the fitted concentration of half-maximal effect); conditions: U2OS GR-GFP nuclear translocation, laser cytometry, 2 h
[9] = biological target: Ubiquitin carboxyl-terminal hydrolase 1 (Homo sapiens) (UniProt O94782); experiment: Inhibitors of USP1/UAF1: Pilot qHTS (AID 504865; active = well fitted inhibition curve with a large enough effect;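 note: rhodamine fluorescence freed from ubiquitin-rhodamine substrate followed over time; top concentration of the series differs between compounds; % is set by controls: 0 for no effect and ±100 for the full control effect; nearly all actives have a fitted effect of over 35% in size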)
Summary of the method: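 Kinetic fluorescence assay: 1nM USP1/UAF1, 15 min compound preincubation, then 150nM Ub-Rho; 480/540 nm.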

[10] = measured here: cell count channel max response
[11] = measured here: lipid channel max response

Sequence of Ubiquitin carboxyl-terminal hydrolase 1 (Homo sapiens) (O94782 whole entry, looked up): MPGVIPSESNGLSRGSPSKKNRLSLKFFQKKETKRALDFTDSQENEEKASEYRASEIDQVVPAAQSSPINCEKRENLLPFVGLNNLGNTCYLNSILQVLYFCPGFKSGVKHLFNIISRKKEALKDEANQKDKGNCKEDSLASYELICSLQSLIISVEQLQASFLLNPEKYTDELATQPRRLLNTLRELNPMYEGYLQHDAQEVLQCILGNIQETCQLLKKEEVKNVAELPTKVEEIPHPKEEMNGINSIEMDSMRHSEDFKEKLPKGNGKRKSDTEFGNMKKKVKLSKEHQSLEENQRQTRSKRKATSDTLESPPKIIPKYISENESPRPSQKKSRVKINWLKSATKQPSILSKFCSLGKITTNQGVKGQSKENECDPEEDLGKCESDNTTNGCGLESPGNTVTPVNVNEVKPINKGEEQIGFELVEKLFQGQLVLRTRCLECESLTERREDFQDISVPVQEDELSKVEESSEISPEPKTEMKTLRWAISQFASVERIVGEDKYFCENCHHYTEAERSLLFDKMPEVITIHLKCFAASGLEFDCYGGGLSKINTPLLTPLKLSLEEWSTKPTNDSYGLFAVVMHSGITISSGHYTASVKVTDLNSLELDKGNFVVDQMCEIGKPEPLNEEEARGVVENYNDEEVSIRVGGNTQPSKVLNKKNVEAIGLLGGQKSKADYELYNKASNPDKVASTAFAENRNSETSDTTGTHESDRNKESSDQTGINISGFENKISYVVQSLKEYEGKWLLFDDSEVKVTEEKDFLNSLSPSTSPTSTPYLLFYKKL
Sequence of 3',5'-cyclic-AMP phosphodiesterase 4B (Homo sapiens) (Q07343 whole entry, looked up): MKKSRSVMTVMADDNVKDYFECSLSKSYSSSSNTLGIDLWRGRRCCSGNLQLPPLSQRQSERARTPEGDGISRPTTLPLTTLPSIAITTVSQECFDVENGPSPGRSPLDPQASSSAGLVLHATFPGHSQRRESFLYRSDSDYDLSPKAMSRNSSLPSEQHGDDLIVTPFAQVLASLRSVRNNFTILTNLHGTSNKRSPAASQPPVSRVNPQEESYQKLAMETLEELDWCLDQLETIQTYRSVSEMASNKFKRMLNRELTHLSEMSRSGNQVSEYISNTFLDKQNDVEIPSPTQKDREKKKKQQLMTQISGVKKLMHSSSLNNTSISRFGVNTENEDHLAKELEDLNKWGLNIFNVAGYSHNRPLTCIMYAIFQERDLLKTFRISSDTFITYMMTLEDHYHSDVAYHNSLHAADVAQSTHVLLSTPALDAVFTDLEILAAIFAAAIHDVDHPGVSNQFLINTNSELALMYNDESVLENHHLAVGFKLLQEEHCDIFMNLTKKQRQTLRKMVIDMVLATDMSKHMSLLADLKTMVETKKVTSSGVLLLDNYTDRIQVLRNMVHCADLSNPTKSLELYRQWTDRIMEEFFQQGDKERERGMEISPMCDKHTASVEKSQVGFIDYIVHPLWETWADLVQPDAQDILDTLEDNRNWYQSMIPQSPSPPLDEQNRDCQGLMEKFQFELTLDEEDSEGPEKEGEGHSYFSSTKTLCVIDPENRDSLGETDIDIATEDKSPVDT
Sequence of Glucocorticoid receptor (Homo sapiens) (P04150 whole entry, looked up, the tested form may be a part): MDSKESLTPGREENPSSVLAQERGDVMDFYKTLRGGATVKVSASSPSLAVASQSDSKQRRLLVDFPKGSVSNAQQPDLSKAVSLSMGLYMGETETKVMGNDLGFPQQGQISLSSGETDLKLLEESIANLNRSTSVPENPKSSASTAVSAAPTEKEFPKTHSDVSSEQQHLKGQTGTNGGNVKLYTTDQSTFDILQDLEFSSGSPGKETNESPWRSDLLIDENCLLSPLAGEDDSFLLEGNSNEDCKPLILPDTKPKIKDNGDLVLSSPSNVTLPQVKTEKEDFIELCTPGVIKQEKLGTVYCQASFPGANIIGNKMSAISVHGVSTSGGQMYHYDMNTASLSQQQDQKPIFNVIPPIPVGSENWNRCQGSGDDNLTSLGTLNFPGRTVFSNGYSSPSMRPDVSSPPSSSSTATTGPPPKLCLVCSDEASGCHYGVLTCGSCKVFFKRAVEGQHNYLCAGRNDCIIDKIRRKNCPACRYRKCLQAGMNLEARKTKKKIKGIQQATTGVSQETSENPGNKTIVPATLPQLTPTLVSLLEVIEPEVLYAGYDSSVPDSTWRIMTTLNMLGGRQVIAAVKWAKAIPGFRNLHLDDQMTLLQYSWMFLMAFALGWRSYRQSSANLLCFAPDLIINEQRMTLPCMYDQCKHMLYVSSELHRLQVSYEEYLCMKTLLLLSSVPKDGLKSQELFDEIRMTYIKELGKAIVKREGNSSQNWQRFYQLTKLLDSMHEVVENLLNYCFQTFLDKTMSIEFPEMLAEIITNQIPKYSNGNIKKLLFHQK

SMILES	activity change, negative = inhibition [1]	activity change, negative = inhibition [2]	activity, negative = inhibition [3]	Potency [4]	Potency [5]	Potency [6]	activity change, negative = inhibition [7]	max response [7, 10] [%]	max response [7, 11] [%]	Potency [8]	Potency [9]
O=C(c1cnccn1)N1CCC2(CCN(Cc3ccncc3)CC2)CC1	-11.5% (inactive)	-19.7% (inactive)	-8.42% (inactive)	> 46 µM (inactive)	inactive	inactive	3.75% (inactive)	2.59	8.61		
CN(C)Cc1ccccc1-c1ccc2ncnc(NC3CC3)c2c1	24% (inactive)	-9.4% (inactive)	-14.6% (inactive)	> 46 µM (inactive)	inactive	inactive	9.69% (inactive)	12.6	24.1	> 46 µM (inactive)	inactive
COc1ccc(C(=O)N2CCC3(CC2)CN(c2ccccn2)C3)cc1	3.74% (inactive)	-14.4% (inactive)	-24.1% (inactive)	> 46 µM (inactive)	inactive	inactive	6.8% (inactive)	15.9	29.6		
O=C(Nc1ccccc1)N1CC[C@@]2(CCCN(C(=O)c3ccncc3)C2)C1	-15.8% (inactive)	-4.67% (inactive)	-5.93% (inactive)		inactive	inactive	1.5% (inactive)	13.8	15.1		
CC(C)NC(=O)N1CC[C@@]2(CCCN(C(=O)c3ccncc3)C2)C1	-20.1% (inactive)	16.9% (inactive)	-4.77% (inactive)	> 46 µM (inactive)	inactive	inactive	0.271% (inactive)	-1.86	0.996		
O=S(=O)(c1ccccc1)N1CCC2(CCN(c3ccncc3)CC2)CC1	2.08% (inactive)		1.98% (inactive)	> 46 µM (inactive)	inactive	inactive	3.52% (inactive)	9.97	17		
O=c1c(CCc2ccccc2)nc2cnc(N3CCOCC3)nc2n1C[C@H]1CCCO1	-13.7% (inactive)	-4.34% (inactive)	-10.8% (inactive)	> 46 µM (inactive)	inactive	inactive	-15.5% (inactive)	-5.26	-6.55	> 9.22 µM (inactive)	
Cc1cccc(CNc2ccnc(-c3cccc(NS(C)(=O)=O)c3)n2)c1	-18.5% (inactive)	9.66% (inactive)		> 46 µM (inactive)	inactive	inactive	8.1% (inactive)	4.58	-1.23	> 46 µM (inactive)	
CN1CCN(c2nc(-c3cccc(NS(C)(=O)=O)c3)nc3ccccc23)CC1	2.06% (inactive)	7.49% (inactive)	-8.68% (inactive)	> 46 µM (inactive)	inactive		4.29% (inactive)	7.68	8.93	> 46 µM (inactive)	inactive
N#Cc1ccc(CN2CCCC3(CCNCC3)C2)cc1	6.69% (inactive)	-22.5% (inactive)	-0.579% (inactive)	> 46 µM (inactive)	inactive	inactive	1.45% (inactive)	12.8	18.2		
COc1ccc(NC(=O)N2CCC3(CC2)CCN(C(=O)c2cc(C(F)(F)F)cc(C(F)(F)F)c2)CC3)cc1	-5.96% (inactive)		-5.72% (inactive)	> 46 µM (inactive)	inactive	inactive	-8% (inactive)	3.79	-1.48		
O=C(Oc1ccccc1)N1CCC2(CCCN(c3ccncc3)C2)CC1	14.2% (inactive)	-80.6% (active)	18.8% (inactive)	> 46 µM (inactive)	inactive	inactive	4.64% (inactive)	1.04	10.6		
COc1cccc(-c2nc(N3CCNCC3)c3ccccc3n2)c1	21.6% (inactive)	-0.232% (inactive)	-3.15% (inactive)	> 46 µM (inactive)	inactive	inactive	5.82% (inactive)	-17.6	-11.1	> 46 µM (inactive)	inactive
CN(C)C(=O)c1ccc(-c2ccc3ncnc(NCc4cccnc4)c3c2)cc1	-3.5% (inactive)	14% (inactive)	-1.99% (inactive)	> 46 µM (inactive)	inactive	inactive	8.52% (inactive)	9.7	16.7	> 46 µM (inactive)	inactive
COc1ccc(C(=O)N2CCC3(CCN(Cc4ccccc4)CC3)CC2)cc1	-0.685% (inactive)		0.0273% (inactive)	> 46 µM (inactive)	inactive		0.635% (inactive)	-0.0682	7.94		
CN1CCN(c2ccnc(-c3ccccc3C(F)(F)F)n2)CC1	8.46% (inactive)		3.89% (inactive)	> 46 µM (inactive)	inactive		3.24% (inactive)	-19.5	-14.8	> 46 µM (inactive)	inactive
COc1cccc(Cn2c(=O)cnc3cnc(N4CCN(C)CC4)nc32)c1	-3.06% (inactive)	-19.9% (inactive)	-11.2% (inactive)	> 46 µM (inactive)	inactive	inactive	5.18% (inactive)	20.4	22.6	> 9.22 µM (inactive)	inactive
